SMILES strings stand for the structures. The whole screen tested about 5,400 compounds, of which about 190 (3.5%) showed an effect of 50% or more. Many of the other results were omitted from the sample, so strong results are more common in it than they were. Positions of bridges follow the written chain, without caps; N, C: chain ends. Non-standard residues stand in square brackets, D forms with d. Residues, ends and D or L forms follow the SMILES beside them. ξ: configuration not given here. *: point of attachment. Heptanoyl(5-Me) = CCC(C)CCCC(=O)*; ξThr(3R) = C[C@@H](O)C(N)C(=O)O; Dab = NCC[C@H](N)C(=O)O

The test relates to Vero-E6. Kind of test: primary screen, phospholipidosis by LipidTOX staining; higher = more effect of the substance. The following applies: 10 µM. In outline: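 Drug-induced phospholipidosis detected with HCS LipidTOX Red reagent in Vero-E6 cells. Compounds tested at 10 μM, with amiodarone (10 μM) as positive control and DMSO (0.1 v/v %) as vehicle.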
`O=S(=O)([O-])CCSSCCS(=O)(=O)[O-]`: the result_ITMP amounted to -11.7%.

In the case of `O=C(c1ccc(-c2ccc(Cl)cc2)o1)N(Cc1ccccn1)c1ccc(N2CCNCC2)cc1`, the result_ITMP was 104%.

Regarding `CCCCN(CCCC)CC(O)c1cc(Cl)cc2c1-c1ccc(Cl)cc1/C2=C/c1ccc(Cl)cc1` (stereo not drawn), the result_ITMP came out at -0.63%.

Take `C[C@@H]1N=C(N)NC(N(C)C)=N1`: the result_ITMP was determined as -2.11%.

With `CC(C)NCC(O)COc1ccc(CC(N)=O)cc1` (stereo not drawn) [R4A_0002533_001 / SPE_K44993696], the result_ITMP turned out to be -2.42%.

On to `COCCOc1ccc2c(c1)ncn2-c1ccc2cccc(N3CCC(N)CC3)c2n1`, for which the result_ITMP is 62.5%.

As for `N=C(N)Nc1ccc2[nH]c3c(c2c1)C[C@@]1(O)C2Cc4ccc(O)c5c4[C@@]1(CCN2CC1CC1)[C@H]3O5`, the result_ITMP is -0.46%.

As to `CN1CCN(c2ccc(C(=O)Nc3n[nH]c4ccc(Cc5cc(F)cc(F)c5)cc34)c(NC3CCOCC3)c2)CC1`, the result_ITMP amounted to 96.5%.

As for `COC1C(OC(=O)NC(=O)CCl)CCC2(CO2)C1C1(C)OC1CC=C(C)C` (stereo not drawn), the result_ITMP is 11.3%.

In the case of `COc1cc2c(N3CCN(C(=O)Nc4ccc(OC(C)C)cc4)CC3)ncnc2cc1OCCCN1CCCCC1`, the result_ITMP was 23%.

In the case of `C=CC(=O)N1CCC(Oc2cc3c(Nc4ccc(Cl)c(Cl)c4F)ncnc3cc2OC)CC1`, the result_ITMP is 35.1%.

On to `C[C@H]1[C@H](C)CC[C@]2(C(=O)O)CC[C@]3(C)C(=CC[C@@H]4[C@@]5(C)C[C@@H](O)[C@H](O)[C@@](C)(CO)[C@@H]5CC[C@]43C)[C@H]12`, for which the result_ITMP was -2.77%.

Turning to `CN(c1nccc(=O)[nH]1)C1CCN(c2nc3ccccc3n2Cc2ccc(F)cc2)CC1`, the result_ITMP is recorded as 0.52%.

Turning to `NC[C@H]1O[C@H](O[C@H]2[C@H](O[C@@H]3O[C@H](CO)[C@@H](O)[C@H]3O)[C@@H](O)[C@H](N)C[C@@H]2N)[C@H](N)[C@@H](O)[C@@H]1O`, the result_ITMP was found to be -1.8%.

For `COc1cc(/C=C/C(=O)[O-])ccc1O`, the result_ITMP was -1.05%.

As to `C=CC(=O)Nc1cc2c(Nc3ccc(F)c(Cl)c3)ncnc2cc1C#CC(C)(C)N1CCN(C)CC1`, the result_ITMP is on record as 36.6%.

On to `C1Cc2[nH]nc(-c3nnn[nH]3)c2C1`, for which the result_ITMP came to -1.64%.

Turning to `CC[C@]1(O)C[C@@H]2C[N@@](CCc3c([nH]c4ccccc34)[C@@](C(=O)OC)(c3cc4c(cc3OC)N(C)[C@H]3[C@@](O)(C(=O)OC)[C@H](OC(C)=O)[C@]5(CC)C=CCN6CC[C@]43[C@@H]65)C2)C1`, the result_ITMP is given as 8.57%.

With `CNC(=O)c1ccccc1Nc1cc(Nc2ccc(N3CCOCC3)cc2OC)ncc1C(F)(F)F`, the result_ITMP was 10.6%.

Turning to `O=C([O-])[C@H](O)[C@@H](O)[C@H](O)[C@H](O)CO`, the result_ITMP is -4.67%.

With `OCCN1CCN(CCCN2c3ccccc3Sc3ccc(Cl)cc32)CC1`, the result_ITMP amounted to 84.7%.

For the compound `COc1ccc2c3c([nH]c2c1)[C@H](CC(C)C)N1C(=O)[C@H](CCC(=O)OC(C)(C)C)NC(=O)[C@@H]1C3`, the result_ITMP was -1.42%.

As to `CCn1cc(C(=O)[O-])c(=O)c2cc3c(cc21)OCO3`, the result_ITMP is -4.34%.

As for `CN1CCCC(CC2c3ccccc3Sc3ccccc32)C1` (stereo not drawn), the result_ITMP worked out at 74.2%.

Take `COc1ccc(Cc2nc(=O)c3c(C)nc([C@@H](CCCc4ccccc4)[C@@H](C)O)n3[nH]2)cc1OC`: the result_ITMP was 0.34%.

On to `C=CCN1CCC23c4c5ccc(O)c4O[C@H]2C(=O)CC[C@@]3(O)[C@H]1C5`, for which the result_ITMP is listed as -3.91%.

`O=C(c1ccc(OCCN2CCCCC2)cc1)c1c(-c2ccc(O)cc2)sc2cc(O)ccc12`: the result_ITMP turned out to be 74.6%.

With `CCNC(=O)N1CCN(CCCC(c2ccc(F)cc2)c2ccc(F)cc2)CC1`, the result_ITMP is 8.88%.

For `CC(C)[C@H]1c2ccc(F)cc2CC[C@@]1(CCN(C)CCCc1nc2ccccc2[nH]1)OC(=O)C1CC1`, the result_ITMP is on record as 68.1%.

With `O=C(NOCC1CC1)c1ccc(F)c(F)c1Nc1ccc(I)cc1Cl`, the result_ITMP stood at 1.02%.

On to `Cc1nnc(SCC2=C(C(=O)[O-])N3C(=O)[C@@H](NC(=O)Cn4cnnn4)[C@H]3SC2)s1`, for which the result_ITMP is listed as -0.51%.

For the compound `Cc1cc(C)cc(NC(=O)Cc2ccc(OC(C)(C)C(=O)[O-])cc2)c1`, the result_ITMP is reported as 9.78%.

Consider `CN(C)CC/C=C1\c2ccccc2Sc2ccc(Cl)cc21`, for which the result_ITMP is 51.1%.

Turning to `O=C(NCC(=O)N1CC[C@H](N[C@H]2CC[C@@](O)(c3ccc(-c4ncccn4)cn3)CC2)C1)c1cccc(C(F)(F)F)c1`, the result_ITMP is recorded as -0.29%.

For the compound `CC/C(=C(\c1ccccc1)c1ccc(OCCN(C)C)cc1)c1ccccc1`, the result_ITMP was 49.4%.

Take `Cc1onc(-c2c(F)cccc2Cl)c1C(=O)N[C@@H]1C(=O)N2[C@@H]1SC(C)(C)[C@@H]2C(=O)[O-]`: the result_ITMP was -6.63%.

With `Cc1ncc(-c2csc(NC(=N)N)n2)[nH]1`, the result_ITMP is recorded as -2.01%.

For the compound `CC1(C)[C@@H]2CC[C@@]1(C)C(=O)C2` [R4A_0000828_001 / SPE_K10034334], the result_ITMP was -2.3%.

As for `Clc1ccc2c(c1)N=C(N1CCNCC1)c1ccccc1N2`, the result_ITMP came out at 77.7%.

Regarding `C=CCN.ClCC1CO1` (stereo not drawn), the result_ITMP turned out to be -4.42%.

Consider `CCc1oc2ccccc2c1C(=O)c1ccc(OCC(=O)O)cc1`, for which the result_ITMP is recorded as -9.49%.

With `COc1cc2c(Nc3ccc(Cl)c(Cl)c3F)ncnc2cc1OC[C@@H]1C[C@@H]2CN(C)C[C@@H]2C1`, the result_ITMP was found to be 55.5%.

In the case of `O=C(O)COc1ccc(C(=O)c2cccs2)c(Cl)c1Cl`, the result_ITMP is recorded as -7.59%.

On to `CCCCCCCCCCC(=O)O[C@H]1CC[C@H]2[C@@H]3CCC4=CC(=O)CC[C@]4(C)[C@H]3CC[C@]12C`, for which the result_ITMP is 0.88%.

On to `COc1cc(N2CCC(N3CCN(C)CC3)CC2)ccc1Nc1ncnc(Nc2ccccc2S(=O)(=O)C(C)C)n1`, for which the result_ITMP is recorded as 44.8%.

On to `c1ccc2c(CCNc3ccc(Nc4ccncc4)cc3)c[nH]c2c1`, for which the result_ITMP came out at 74%.

Consider `CN1CCC(Nc2ncc3ncnc(Nc4ccc(F)c(Cl)c4)c3n2)CC1`, for which the result_ITMP is on record as 76.5%.

As to `Cn1cc(C(=O)C(=O)N[C@H]2CN3CCC2CC3)c2ccccc21`, the result_ITMP was found to be 4.71%.

For the compound `CN1CCC(CNc2ccc3ncc(-c4cccc(OC(F)(F)F)c4)n3n2)CC1`, the result_ITMP was found to be 62.4%.

As for `CCOC(=O)[C@H](C)C[C@@H](Cc1ccc(-c2ccccc2)cc1)NC(=O)CCC(=O)[O-]`, the result_ITMP is listed as 0.47%.

For `[Cl][Ru]([Cl])([Cl])[Cl].c1ccc2[nH]ncc2c1.c1ccc2[nH]ncc2c1`, the result_ITMP is reported as -2.33%.

For `CCCCc1oc2ccccc2c1C(=O)c1cc(I)c(OCCN(CC)CC)c(I)c1`, the result_ITMP was found to be 55.1%.

Consider `CO/N=C(\C(=O)N[C@@H]1C(=O)N2C(C(=O)[O-])=C(COC(C)=O)CS[C@H]12)c1csc(N)n1`, for which the result_ITMP is -7.3%.

In the case of `CNCCC=C1c2ccccc2CCc2ccccc21`, the result_ITMP was found to be 64.4%.

For the compound `Cc1onc(O)c1CC(N)C(=O)O` (racemic) [R4A_0004356_001 / SPE_A34716233], the result_ITMP is on record as 0.42%.

In the case of `Nc1c(CC(=O)[O-])cccc1C(=O)c1ccccc1`, the result_ITMP came out at -2.23%.

As to `Cc1cccc(C)c1NC(=O)CN1CCCCCC1`, the result_ITMP is recorded as -0.91%.

Regarding `CC(=O)OCC1=C(C(=O)[O-])N2C(=O)[C@@H](NC(=O)CCCC(N)C(=O)[O-])C2SC1` (stereo partly drawn), the result_ITMP turned out to be 1.34%.

In the case of `O=C(O)CCc1nc2ccccc2[nH]1`, the result_ITMP turned out to be -0.69%.

As for `CCC(C)CCCC(=O)N[C@@H](CCN)C(=O)N[C@H](C(=O)N[C@@H](CCN)C(=O)N[C@H]1CCNC(=O)[C@H]([C@@H](C)O)NC(=O)[C@H](CCN)NC(=O)[C@H](CCN)NC(=O)[C@H](CC(C)C)NC(=O)[C@@H](CC(C)C)NC(=O)[C@H](CCN)NC1=O)[C@@H](C)O` (stereo partly drawn) [R4A_0005175_001 / SPE_A36456202] ({Heptanoyl(5-Me)}-[Dab]T[Dab][Dab][Dab][dL]L[Dab][Dab]T; lactam 4-C), the result_ITMP is given as -0.45%.

Consider `C[C@@H]1NC(=O)[C@@H]2CCCN2C(=O)[C@H](CC(N)=O)NC(=O)[C@@H]2CSSC[C@H](N)C(=O)N[C@H]3CSSC[C@H](NC1=O)C(=O)NC([C@@H](C)O)C(=O)NCC(=O)N[C@H](C(=O)N[C@@H](Cc1ccc(O)cc1)C(=O)O)CSSC[C@H](NC(=O)[C@H](Cc1ccc(O)cc1)NC(=O)[C@H](CCC(=O)O)NC3=O)C(=O)N2` (stereo partly drawn) (H-CCEYCCNPAC[ξThr(3R)]GCY-OH; disulfide 1-6, 2-10, 5-13), for which the result_ITMP is -6.32%.

In the case of `CCCC[C@@H](NC(=O)[C@@H](Cc1cn(C(=O)OC)c2ccccc12)NC(=O)[C@H](CC(C)(C)C)NC(=O)N1[C@H](C)CCC[C@@H]1C)C(=O)[O-]`, the result_ITMP stood at -3.76%.

Consider `COc1ccc2[nH]c3nnc(C)c-3c(NCCOCCO)c2c1`, for which the result_ITMP is recorded as -1.31%.

As for `C[N+](C)(C)CCOP(=O)([O-])OP(=O)([O-])OC[C@H]1O[C@@H](n2ccc(N)nc2=O)[C@H](O)[C@@H]1O`, the result_ITMP was 10.2%.

With `CN1CCN(c2cc(-c3ccccc3)nc(N)n2)CC1`, the result_ITMP is recorded as 5.46%.

As for `CCCC(CCC)C(=O)NCc1ccc2c(cnn2-c2ccccc2OC)c1`, the result_ITMP is 0.82%.

For `Cc1cc2c(cc1CC(=O)c1sccc1S(=O)(=O)[N-]c1onc(C)c1Cl)OCO2`, the result_ITMP is given as -1.86%.

Turning to `COc1cc2ncn(-c3cc(OCc4ccccc4C(F)(F)F)c(C(N)=O)s3)c2cc1OC`, the result_ITMP is -2.1%.

In the case of `C[C@@H]1CC[C@@]2(NC1)O[C@H]1C[C@H]3[C@@H]4CC=C5C[C@@H](O[C@@H]6O[C@H](CO)[C@@H](O[C@@H]7O[C@@H](C)[C@H](O)[C@@H](O)[C@H]7O)[C@H](O)[C@H]6O[C@@H]6O[C@@H](C)[C@H](O)[C@@H](O)[C@H]6O)CC[C@]5(C)[C@H]4CC[C@]3(C)[C@H]1[C@@H]2C`, the result_ITMP is -0.25%.

With `Cn1ncc(Cl)c1-c1cc(C(=O)N[C@H](CN)Cc2cccc(F)c2)sc1Cl`, the result_ITMP was 69.5%.

Take `CC(C)Oc1ccc(-c2nc(-c3cccc4c3CC[C@@H]4NCCO)no2)cc1C#N`: the result_ITMP is recorded as 39.4%.

`CC1(C)CC[C@]2(NC(=O)C(C)(F)F)CC[C@]3(C)C(C(=O)C=C4[C@@]5(C)C=C(C#N)C(=O)C(C)(C)[C@@H]5CC[C@]43C)C2C1` (stereo partly drawn): the result_ITMP is -22.1%.

For `O=C1Nc2ccc(Cl)c3c2C1(CCCCN1CC=C(c2ccc(Cl)cc2)CC1)CCC3` (stereo not drawn), the result_ITMP came out at 70.2%.

For the compound `c1ccc(C2CN3CCSC3=N2)cc1` (stereo not drawn) [R4A_0001404_001 / SPE_K73107279], the result_ITMP was determined as -7.98%.

With `O=S(=O)([O-])CCCS(=O)(=O)[O-]`, the result_ITMP is on record as -2.16%.

As for `Cc1cc(S(=O)(=O)[O-])c2c(C)ccc(C(C)C)cc1-2`, the result_ITMP was determined as -3.22%.

For the compound `C[C@@H]([C@H](C)O)[C@H](N)C(=O)O`, the result_ITMP is on record as 0.75%.

Take `Cc1ccc(C(=O)Nc2ccc(CN3CCN(C)CC3)c(C(F)(F)F)c2)cc1C#Cc1cnc2cccnn12`: the result_ITMP is 11.4%.

Source of the values: article PMC13083723 (Patterns, 2026).
